The text below walks through data of PubChem BioAssay (NCATS).

Inconclusive results are not listed. Entries that show only a call come without a potency. Calls of active or inactive are those of the source. The call rests on the fitted dose curve; in most records, active means well fitted curve in the direction sought with a large enough effect; inconclusive means small, poorly fitted or top-dose-only effect, or another doubt; inactive means no such curve, though single readings can be large; an effect the other way counts as inactive or inconclusive.
Potency means the concentration at half of the fitted maximal effect.

Chain of Calcium and integrin-binding protein 1 (Homo sapiens) (Q99828 whole entry, looked up): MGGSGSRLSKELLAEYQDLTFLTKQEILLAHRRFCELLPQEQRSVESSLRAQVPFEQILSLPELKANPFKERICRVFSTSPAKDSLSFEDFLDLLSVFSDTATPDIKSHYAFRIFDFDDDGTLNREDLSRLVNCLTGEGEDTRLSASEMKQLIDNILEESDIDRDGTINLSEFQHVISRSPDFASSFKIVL

One assay has as its target Calcium and integrin-binding protein 1 (Homo sapiens) (UniProt Q99828). As to the kind of experiment: Confirmatory qHTS for Identification of Calcium Integrin Binding Protein 1 (CIB1) Competitor (AID 1508617). Further: nearly all actives have a fitted effect of over 65% in size. As to conditions: CIB1 binding competition assay, biochemical qHTS; series mostly up to 76.6 µM. The method, boiled down: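 FP competition: CIB1-GST (1 uM final) in 5 mM HEPES pH 7.4, 125 mM NaCl, 5 mM CaCl2, 0.01% Tween20 preincubated 15 min RT with compounds (up to 114 uM), then FITC-alphaIIb peptide (100 nM), 15 min RT; Ex 480/Em 540.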
In the case of `O=C(O)CSc1cc(NS(=O)(=O)c2ccc(Br)cc2)c2ccccc2c1O`, the Potency was 12.6 µM (active).

On to `O=C(c1ccccc1)c1c(O)cc(O)cc1O[C@@H]1O[C@H](CO)[C@@H](O)[C@H](O)[C@H]1O`, for which the Potency entry is “inactive”.

For `N#Cc1ccc(Nc2nc(-c3ccc(O)cc3O)cs2)cc1C(F)(F)F`, the Potency is 50.1 µM (active).

For the compound `CCC1C(=O)N(C)c2cnc(Nc3ccc(C(=O)NC4CCN(C)CC4)cc3OC)nc2N1C1CCCC1` (stereo not given), the Potency result is “inactive”.

`COc1nc2ccc(Br)cc2cc1[C@@H](c1ccccc1)[C@@](O)(CCN(C)C)c1cccc2ccccc12`: the Potency is 89.1 µM (active).

`Cn1sc(=O)n(Cc2ccccc2)c1=O`: the Potency is 7.94 µM (active).

For the next assay the target is unchanged. Put plainly: Primary qHTS for Identification of Calcium Integrin Binding Protein 1 (CIB1) Competitor (AID 1508620). As to conditions: CIB1-GST / FITC-alphaIIb peptide fluorescence polarization; series mostly up to 114 µM. The method, boiled down:
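CIB1-GST (1 uM final) and compound incubated 15 min at room temperature before adding FITC-alphaIIb peptide tracer (100 nM final). Competition for binding read by fluorescence polarization (ex 480, em 540) after another 15 min at room temperature.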
(qHTS replaces the single test concentration by a dilution series.)
`CN1C(=O)c2sccc2N(C)c2nc(Nc3ccc(S(N)(=O)=O)cc3)ncc21`: the Potency result is “inactive”.

Consider `CCNC1(C(N)=O)CCN(c2ncnc3c2nc(-c2ccccc2Cl)n3-c2ccc(Cl)cc2)CC1`, for which the Potency entry was “inactive”.

Take `CO[C@H]1[C@@H](O)[C@H](O[C@H]2CC[C@@]3(C)C(CCC4C3CC[C@]35COC6(COC(=O)C6)C3CCC45O)C2)O[C@@H](C)[C@@H]1OC1OC(CO)C(OC2OC(CO)C(O)C(O)C2O)C(O)C1O` (stereo not given in full): the Potency entry is “inactive”.

As for `C=C1C(=O)O[C@H]2C1CCC(C)=C1C(=O)C=C(C)[C@@]12O` (stereo not given in full), the Potency entry was “inactive”.

For the compound `CCC(C)C(=O)O[C@H]1[C@@H](OC(=O)c2ccoc2)C[C@](C)(O)[C@]23OC(C)(C)[C@H](C[C@H](OC(=O)c4ccoc4)[C@]12COC(C)=O)[C@H]3OC(C)=O` (stereo not given in full), the Potency entry was “inactive”.

Regarding `O=C(O)CSc1cc(NS(=O)(=O)c2ccc(Br)cc2)c2ccccc2c1O`, the Potency is 44.7 µM (active).

`CCCC(CCC)C(=O)NCc1ccc2c(cnn2-c2ccccc2OC)c1`: the Potency entry is “inactive”.

With `Cn1cc(-c2cnn3c(N)c(Br)c(C4CCCNC4)nc23)cn1` (stereo not given), the Potency result was “inactive”.

Take `CC1(C)CN(C(=O)c2ccc(-c3cccc4nc(NC(=O)C5CC5)nn34)cc2)C1`: the Potency entry is “inactive”.

With `O=C(Nc1ccn(Cc2ccc(O)cc2C(F)(F)F)n1)c1c(F)cccc1F`, the Potency entry was “inactive”.

Regarding `O=C(Nc1ccc2[nH]c(=O)oc2c1)C(=O)N1CCC(Cc2ccc(F)cc2)CC1`, the Potency entry was “inactive”.

Turning to `COC1CC/C=C(\C)C(=O)Nc2cc(O)cc(c2)CC(C)CC(OC)C(O)C(C)/C=C(\C)C1OC(N)=O` (stereo not given), the Potency result is “inactive”.

On to `CCCCC1CCC(c2nc(-c3ccncc3)no2)CC1` (stereo not given), for which the Potency result was “inactive”.

For `C=CC(=O)Nc1cccc(Nc2nc(Nc3ccc(NC4CN(CCF)C4)cc3OC)ncc2C(F)(F)F)c1`, the Potency entry was “inactive”.

Regarding `C=CC(C)(O)CC[C@@H]1[C@@]2(C)CCCC(C)(C)C2CC[C@@]1(C)O` (stereo not given in full), the Potency entry is “inactive”.

As for `CC(CCC1(O)OC2CC3C4CC=C5C[C@@H](O[C@@H]6O[C@H](CO)[C@@H](O[C@@H]7O[C@@H](C)[C@H](O)[C@@H](O)[C@H]7O)[C@H](O)[C@H]6O[C@@H]6O[C@@H](C)[C@H](O)[C@@H](O)[C@H]6O)CC[C@]5(C)C4CC[C@]3(C)[C@@]2(O)[C@@H]1C)CO[C@@H]1O[C@H](CO)[C@@H](O)[C@H](O)[C@H]1O` (stereo not given in full), the Potency entry is “inactive”.

Take `COc1c(C(O)CC(C)C)ccc2c1C(=O)OCc1cc(C)cc(O)c1O2` (stereo not given): the Potency result was “inactive”.

On to `NC(=O)CCCSc1nc(N)nc(-c2c(Cl)cc3c4c(cccc24)COC3)n1`, for which the Potency result was “inactive”.

As to `COc1cc2c(cc1OCCCN1CCCC1)N=C(N)C21CCC1`, the Potency result is “inactive”.

As for `Cc1cc2c(F)c(Oc3ncnn4cc(OCC(C)OC(=O)C(C)N)c(C)c34)ccc2[nH]1` (stereo not given), the Potency entry is “inactive”.

Regarding `NC(=O)c1cnc(N[C@@H]2CCCC[C@@H]2N)nc1Nc1cccc(-n2nccn2)c1`, the Potency entry was “inactive”.

As for `C=CC(=O)N1CC(N2CCN(C(=O)CNc3cc(C4CC4)c(Cl)cc3O)CC2)C1`, the Potency entry is “inactive”.

Take `C/C=C/C=C/C=C/C(=O)O[C@@H]1C=C(CO)C(O)(C(=O)OC)[C@@]2(C)CCCC(C)(C)C12` (stereo not given in full): the Potency result was “inactive”.

As to `Fc1ccc2c(CCNCc3cccc(OCC(F)(F)C(F)F)c3)c[nH]c2c1`, the Potency entry was “inactive”.

With `O=C(Nc1ccnc(NC(=O)C2CC2)c1)c1c(Cl)cccc1Cl`, the Potency result was “inactive”.

With `CCCC(=O)C1(c2ccccc2)CCN(C(=O)[C@@H](Cc2ccc(OC)cc2)NC(=O)[C@@H](N)Cc2cncn2C)CC1`, the Potency result was “inactive”.

With `Cn1sc(=O)n(Cc2ccccc2)c1=O`, the Potency was 8.91 µM (active).

`C=C1C(=O)OC2CC(C)=C(C(C)CCCOC(C)=O)C(OC(=O)CC(C)CC)C12` (stereo not given): the Potency entry is “inactive”.

In the case of `CO[C@H]1O[C@@H]2O[C@@]3(C)CCC4[C@H](C)CCC([C@H]1C)[C@]42OO3` (stereo not given in full), the Potency result was “inactive”.

As for `COc1ccc(NC(=O)c2ccc(-c3ccc(-c4nnc(C)o4)cc3C)cc2)cc1N1CCN(C)CC1`, the Potency result is “inactive”.

Turning to `COc1cc(CCc2cc(NC(=O)c3ccc(N4CC(C)NC(C)C4)cc3)n[nH]2)cc(OC)c1` (stereo not given), the Potency result was “inactive”.

On to `COC1C(O)C(OC2CCC3(C)C(CCC45CCC6C7(COC(=O)C7)OC4(O)C6(C)CCC35)C2)OC(C)C1OC1OC(CO)C(OC2OC(CO)C(O)C(O)C2O)C(O)C1O` (stereo not given), for which the Potency result was “inactive”.

For `CCOC(=O)[C@@]1(CCCCCCOc2ccc(Cl)cc2)CO1`, the Potency entry is “inactive”.

With `O=C(NCCCNc1nc(Nc2cccc(CN3CCOCC3)c2)ncc1C1CC1)C1CCC1`, the Potency result is “inactive”.
